# Bioassay records deposited in PubChem by several laboratories.
# HSP90 refold inh = HSP90 inhibitors, primary screen, cell lysate, luminescence; Rabbit reticulocyte lysate, luciferase refolding luminescence, 3 h; 290,000 tested, 0.91% active; inhibition, % at 5.6 µM; AID 1789, 2009;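 active = inhibition above the screen-wide mean plus 3 SD, computed separately per campaign, cut at about 16% in these data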;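 also: 0% = DMSO wells and 100% = 60 µM geldanamycin wells; inhibitors lower the luminescence because luciferase stays unfolded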
# LMP1 NFkB inh = EBV LMP1-driven NF-kappaB luciferase reporter inhibitors, primary screen, cell-based, luminescence, single point. inhibition, % at 12.5 µM. 350,000 tested, 0.69% active. LMP1-induced NF-kappaB luciferase reporter cells. AID 504558, 2011; in the data active = inhibition above about 41%;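 also: 0% = neutral control wells and 100% = reference inhibitor control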
# HSF1 inhib = HSF1 inhibitors in luciferase reporter cells, primary screen, cell-based, NIH3T3, luminescence; NIH3T3-HGL HSE-luciferase, MG132-induced, luminescence 8 h; stronger effect = lower value; activity change, negative = inhibition, % at 7.5 µM (by protocol); 300,000 tested, 0.77% active; AID 2098, 2009;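 active = more than half of replicate wells show activity change below -50%, luminescence cut by over half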;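 also: luciferase reports HSF-1 transcriptional activity via heat shock element; 0% = median of DMSO wells and -100% = zero luminescence signal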
# TWEAK Fn14 block = inhibitors of TWEAK-Fn14 signaling, primary screen, luciferase reporter cells, uHTS. TWEAK-stimulated Fn14 reporter cells, luciferase luminescence, 8 h. 360,000 tested, 2% active. AID 1159606, 2016. inhibition, % at 10 µM; in the data active = inhibition above about 50%
# TROY NFkB inh = inhibitors of TROY-driven NF-kB signaling, primary screen, Q293 LMP1-TROYcd cells, NF-kB luciferase, uHTS; Q293 LMP1-TROYcd NF-kB luciferase reporter, 4 h; AID 1347056, 2019; 360,000 tested, 0.98% active; inhibition, % at 10 µM;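 active = compounds whose plate-normalised and pattern-corrected inhibition of the luciferase reporter signal at the single screening dose is 50% or more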
# HSF-1 act = HSF-1 activators, primary screen, NIH3T3-HGL cells, MG132 stress, luminescence, single point; NIH3T3-HGL HSF-1 luciferase reporter, 8 h; 100% = twice DMSO control signal; activation, % at 9 µM; 300,000 tested, 1.7% active;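 active = mean replicate activation of at least 50% with a set share of replicates each reaching 50%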;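 also: 0% = median of the neutral control wells and 100% = twice that signal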
# * marks the source's active call; other numbers are inactive results; · = no result shown; ! = not active in a repeat. Compounds with a hit are over-represented: about 4.7% of the library has one in this group of screens.
SMILES,HSP90 refold inh,LMP1 NFkB inh,HSF1 inhib,TWEAK Fn14 block,TROY NFkB inh,HSF-1 act
COC(=O)c1c(O)ccc(Oc2ccccc2)c1C(=O)OC,·,47.2*,-20.3,15.7,13.8,-28.4
CCOC(=O)c1nnn(CC(=O)NC(=O)Nc2ccc(F)cc2)c1C(=O)OCC,-2.7,-3.3,-71.6*,3.2,-0.8,-78.5
COc1ccccc1CCC(=O)OCC(=O)Nc1cccc(S(=O)(=O)N2CCOCC2)c1,·,6.5,-63.2*,-13.6,3.2,-72.7
Cc1noc(C)c1COC(=O)c1cccc(S(=O)(=O)N2CCOCC2)c1,·,3.0,3.3,8.1,15.9,-10.0
COC(=O)c1c(C)[nH]c(C(C)=O)c1C,4.2,-0.4,-2.4,14.4,-21.9,-0.6
O=C(Nc1ccc2c(c1)CN(C(=O)Nc1ccc(F)cc1)CC2)c1ccccn1,·,7.9,·,10.4,11.2,·
CCC12CC1(C(=O)OC)C(=O)N1CCc3c([nH]c4ccccc34)C12 (stereo not given),·,·,·,-28.6,62.0*,·
Nc1ccc(Oc2cccc(Oc3ccc(N)cc3)c2)cc1,-1.6,37.4,-0.7,82.4*,60.2*,-5.9
O=C1c2ccccc2C(=O)c2[nH]cnc21,-0.6,-6.6,13.4,-10.8,-7.6,33.0
O=C(Nc1nc(-c2ccc(S(=O)(=O)N3CCCCCC3)cc2)cs1)c1ccccc1,-3.0,26.6,-0.8,69.7*,45.3,-13.1
O=C(Nc1cccc(S(=O)(=O)N2CCCCC2)c1)Nc1ccc(Cl)cc1Cl,-3.6,-1.3,14.8,83.3*,59.5*,33.2
CCOc1ccc(CNc2ccc(N3CCCC3)cc2)cc1,6.1,9.1,-27.7,55.2*,39.6,-25.7
CC(=O)NC(c1ccc(F)c(F)c1)c1nc(-c2cccc(C(C)C)c2)cs1 (stereo not given),·,·,·,-67.1,-10.8,·
CCCC1CCC(C(=O)n2nc(N)c3cc4ccc(OC)cc4nc32)CC1 (stereo not given),-0.1,6.2,-5.2,30.2,18.4,-13.4
Nc1nc2c(ncn2[C@@H]2O[C@H](CNC(=O)[C@H](N)Cc3ccccc3)[C@@H](O)[C@H]2O)c(=O)[nH]1,·,·,·,-0.5,-5.8,·
Cc1ccc(NC(=O)C(=O)c2c[nH]c3ccccc23)cc1,9.6,-52.3,54.7,0.3,-21.4,84.5*
CCCOc1ccc(-c2c(C(=O)N/N=C/c3ccc(C)cc3)nnn2-c2nonc2N)cc1,4.9,·,4.5,-1.1,-3.5,17.6
CC(=O)N1CCN(C(=O)COC(=O)/C=C/c2ccccc2[N+](=O)[O-])CC1,·,6.5,·,8.4,-4.3,·
Cc1cccc(-c2n[nH]nc2C2=CC(=O)CC(C)(C)C2)c1,·,2.7,·,8.5,0.7,·
CCN1CCN(Cc2ccc(NC(=O)c3ccc(C)c(NC(=O)N4CCNC4=O)c3)cc2C(F)(F)F)CC1,-2.5,47.2*!,-29.6,-64.5,12.3,-46.5
O=C(N/N=C/c1cccnc1)c1cc(-c2cccs2)nc2ccccc12,0.3,57.7*,2.9,-11.0,-1.5,7.4
CCCc1sc(N/N=C/c2ccccn2)nc1-c1ccc(Br)cc1,3.5,59.0*,-7.3,12.8,-18.6,-10.2
O=c1ccn(C2CCCCC2)c(=O)[nH]1,·,·,·,11.6,7.9,·
CC1CN(c2nc3ccccn3c(=O)c2/C=C(\C#N)C(N)=O)CC(C)O1 (stereo not given),-1.1,-8.1,3.2,90.5*,-22.3,3.4
Nc1nc(Nc2cccc(F)c2)nc2ccccc12,0.0,-37.0,35.8,1.5,-40.8,55.5*
Cc1nc(SCC(=O)N2CCOCC2)c2c(C)c(C)sc2n1,-1.9,-7.7,-1.5,0.9,-40.2,-16.2
